Hit rate of the full screen: of about 310,000 compounds, about 14,000 (4.5%) showed an effect of 50% or more. The effect is printed as a negative number. This is one part of a sample in which strong results are shown more often than they occur.
Target: human ether-à-go-go-related gene (hERG) potassium channel (human, UniProt Q12809)
Assay: primary screen, population patch clamp on CHO cells stably expressing hERG; higher = less effect of the substance
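Also: peak tail current of the secondary pulse compared with the same well before compound.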

human ether-à-go-go-related gene (hERG) potassium channel, sequence (Q12809 whole entry, looked up): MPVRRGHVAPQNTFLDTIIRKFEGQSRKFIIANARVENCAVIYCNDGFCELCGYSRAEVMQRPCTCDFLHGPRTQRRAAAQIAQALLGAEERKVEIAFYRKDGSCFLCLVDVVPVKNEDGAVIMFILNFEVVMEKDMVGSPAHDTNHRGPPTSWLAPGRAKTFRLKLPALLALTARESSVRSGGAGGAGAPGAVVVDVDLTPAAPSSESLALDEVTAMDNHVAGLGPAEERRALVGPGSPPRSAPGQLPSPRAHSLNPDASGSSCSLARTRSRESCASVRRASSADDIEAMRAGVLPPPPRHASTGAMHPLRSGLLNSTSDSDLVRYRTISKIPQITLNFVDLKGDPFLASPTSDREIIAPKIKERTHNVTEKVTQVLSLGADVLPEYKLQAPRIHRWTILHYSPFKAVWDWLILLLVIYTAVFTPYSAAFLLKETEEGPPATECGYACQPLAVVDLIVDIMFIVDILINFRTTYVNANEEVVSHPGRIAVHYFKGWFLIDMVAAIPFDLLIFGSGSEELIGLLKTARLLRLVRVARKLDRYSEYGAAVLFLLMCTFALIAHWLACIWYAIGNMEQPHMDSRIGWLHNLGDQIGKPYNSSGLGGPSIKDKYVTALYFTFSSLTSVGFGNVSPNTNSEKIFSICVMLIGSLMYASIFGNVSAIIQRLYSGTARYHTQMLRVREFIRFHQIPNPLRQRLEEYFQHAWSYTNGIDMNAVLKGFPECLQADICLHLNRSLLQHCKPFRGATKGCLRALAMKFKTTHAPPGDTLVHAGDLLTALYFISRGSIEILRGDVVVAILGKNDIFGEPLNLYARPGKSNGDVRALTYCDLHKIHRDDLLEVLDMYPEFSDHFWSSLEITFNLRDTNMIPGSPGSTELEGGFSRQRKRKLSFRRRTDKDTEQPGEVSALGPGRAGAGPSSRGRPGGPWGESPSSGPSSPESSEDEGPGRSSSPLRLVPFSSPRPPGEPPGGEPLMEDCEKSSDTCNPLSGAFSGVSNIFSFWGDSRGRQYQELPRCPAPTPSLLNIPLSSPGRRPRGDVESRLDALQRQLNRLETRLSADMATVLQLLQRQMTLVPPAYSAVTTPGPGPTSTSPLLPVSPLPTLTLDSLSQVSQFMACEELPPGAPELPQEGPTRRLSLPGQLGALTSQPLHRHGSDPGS

First: CCCCn1c(SCc2c(C)noc2C)nc2cc(S(N)(=O)=O)ccc21
Second: CCCCn1c(SCc2nc3ccccc3s2)nc2cc(S(N)(=O)=O)ccc21
The “hERG current change (%, negative = inhibition) at 10uM” value of the first is lower: -43.1% for the first, -37.5% for the second.

Compared with `CCCCn1c(SCC(=O)N2CCC(C(=O)OCC)CC2)nc2cc(S(N)(=O)=O)ccc21`, `CCCCn1c(SCC(=O)N2CCC(C)CC2)nc2cc(S(N)(=O)=O)ccc21` is higher in “hERG current change (%, negative = inhibition) at 10uM” value: -70.7% for the first, -30.2% for the second.

Going from `CCCCn1c(SCC(=O)N2CCCC2)nc2cc(S(N)(=O)=O)ccc21` to `CCCCn1c(SCc2ncc(-c3ccccc3)o2)nc2cc(S(N)(=O)=O)ccc21`, the “hERG current change (%, negative = inhibition) at 10uM” value falls from 9.3% to -50.5%.

Going from `Cc1cc(C(=O)CSc2nn3c(=O)c(C(C)(C)C)nnc3s2)c(C)n1C` to `COc1ccc(NC(=O)CN(C)S(=O)(=O)c2cccc3nsnc23)cc1OC`, the “hERG current change (%, negative = inhibition) at 10uM” value falls from 9.61% to -10.3%.

Compared with `COc1ccc(NC(=S)NCCc2ccc(F)cc2)c(OC)c1`, `Cn1c(-c2ccc(F)cc2)cnc1NCc1ccc(F)cc1` is lower in “hERG current change (%, negative = inhibition) at 10uM” value: -19.4% for the first, -40.7% for the second.

Going from `O=C1c2cccc3c([N+](=O)[O-])ccc(c23)C(=O)N1c1ccccn1` to `O=C1c2ccccc2C(=O)N1CN(C(=O)COc1ccc(Cl)cc1Cl)c1cccc(F)c1`, the “hERG current change (%, negative = inhibition) at 10uM” value falls from 7.95% to 1.4%.

Going from `O=C(Cc1cccs1)NNC(=S)NC(=O)c1ccc(F)c(F)c1` to `COc1cccc(S(=O)(=O)Nc2ccc(C(=O)NCc3ccco3)cc2)c1`, the “hERG current change (%, negative = inhibition) at 10uM” value falls from 12.2% to 3.01%.

First: Cc1ccc2nc(-c3ccc(SCC(=O)Nc4ccc5c(c4)OCCO5)nc3)[nH]c2c1
Second: Cc1ccc2nc(SCC(=O)Nc3ccc4c(c3)OCCO4)[nH]c2c1
The “hERG current change (%, negative = inhibition) at 10uM” value of the first is lower: -5.51% for the first, 4.73% for the second.

Compared with `CC(C)NC(=O)CN1CCC(c2nc3ccccc3[nH]2)CC1`, `CCCNC(=O)CN1CCC(c2nc3ccccc3[nH]2)CC1` is higher in “hERG current change (%, negative = inhibition) at 10uM” value: -8.64% for the first, 15.6% for the second.

Compared with `C=CCNC(=O)CN1CCC(c2nc3ccccc3[nH]2)CC1`, `CC(C)N(C(=O)CN1CCC(c2nc3ccccc3[nH]2)CC1)C(C)C` is lower in “hERG current change (%, negative = inhibition) at 10uM” value: 7.7% for the first, -4.13% for the second.

First: Cc1ccc2nc(C3CCN(CC(=O)Nc4ccc5c(c4)OCCO5)CC3)[nH]c2c1
Second: O=C(CN1CCC(c2nc3ccccc3[nH]2)CC1)Nc1ccc2c(c1)OCO2
The “hERG current change (%, negative = inhibition) at 10uM” value of the first is higher: -50.6% for the first, -53.1% for the second.

Compared with `O=C(CN1CCC(c2nc3ccccc3[nH]2)CC1)NCc1ccc2c(c1)OCO2`, `COc1cc(OC)c(NC(=O)CCNC(=O)Cn2cnc3ccccc3c2=O)cc1Cl` is higher in “hERG current change (%, negative = inhibition) at 10uM” value: -84.3% for the first, -0.133% for the second.

First: CCN1CCN(Cc2ccc(NC(=O)c3cc(NC(=O)c4ccc5n[nH]nc5c4)cc(OC)c3)cc2C(F)(F)F)CC1
Second: FC(F)(F)COc1nc(N/N=C/c2cccnc2)nc(N2CCCCC2c2ccccn2)n1 (stereo not shown)
The “hERG current change (%, negative = inhibition) at 10uM” value of the first is higher: 21.1% for the first, -60.8% for the second.

Going from `CC(C(=O)OCC(=O)c1ccccc1)N1C(=O)C2C3CCC(C3)C2C1=O` (stereo not shown) to `CC(C)c1ccc(N2C(=NC(=O)C3CCCO3)SC3CS(=O)(=O)CC32)cc1` (stereo not shown), the “hERG current change (%, negative = inhibition) at 10uM” value falls from 10.5% to -9.87%.

Going from `c1ccc(OCCCn2nnc(-c3ccc(N4CCOCC4)cc3)n2)cc1` to `Cn1c(-c2ccc(F)cc2)cnc1NCc1ccccc1`, the “hERG current change (%, negative = inhibition) at 10uM” value falls from 15.4% to -46.7%.

Going from `CCc1ccc(N(CC(=O)NC2CCCCC2)C(=O)CNC(=O)c2ccco2)cc1` to `O=C(O)CCC(=O)Nc1sc2c(c1C(=O)NC1CCCC1)CCCC2`, the “hERG current change (%, negative = inhibition) at 10uM” value rises from -13.6% to 5.76%.

Compared with `Cn1c(-c2ccccc2)cnc1NCc1ccc(-c2ccccc2)cc1.O=C(O)C(=O)O`, `Cn1c(-c2ccc(Br)cc2)cnc1NCc1ccc(C#N)cc1.O=C(O)C(=O)O` is lower in “hERG current change (%, negative = inhibition) at 10uM” value: -10.4% for the first, -76.6% for the second.

Going from `Cn1c(-c2ccc(F)cc2)cnc1NCc1ccc(C#N)cc1` to `CCc1nnc(NS(=O)(=O)c2ccc(NC(=O)/C=C/c3ccc(F)cc3)cc2)s1`, the “hERG current change (%, negative = inhibition) at 10uM” value rises from -73.7% to 8.28%.

Going from `Cc1cc(C)cc(C(=O)NC(CC(N)=O)c2ccc(NC3CCCCCCC3)c([N+](=O)[O-])c2)c1` (stereo not shown) to `COCCN(CC(=O)NCc1ccc(OC)cc1)C(=O)CCC(=O)Nc1nccs1`, the “hERG current change (%, negative = inhibition) at 10uM” value falls from 1.06% to -8.1%.

Compared with `CC(=O)c1c(O)cc(C)oc1=O`, `O=Cc1sc(Nc2ccccc2)nc1Cl` is lower in “hERG current change (%, negative = inhibition) at 10uM” value: 25.5% for the first, -13.1% for the second.

Compared with `C(=N\Nc1nc(N2CCCC2)nc(N2CCCC2)n1)/c1cccnc1`, `C(=N\Nc1nc(N2CCOCC2)nc(N2CCOCC2)n1)/c1cccnc1` is lower in “hERG current change (%, negative = inhibition) at 10uM” value: 6.33% for the first, -12.1% for the second.

`O=S(Cc1cc(Oc2ccccc2)nc(-c2ccccc2)n1)c1ccccc1` (stereo not shown) was tested, and the “hERG current change (%, negative = inhibition) at 10uM” value was -7.69%.
